The structures appear in SMILES notation. The panel holds about 83,000 compounds, 20% with a hit somewhere; the sample as a whole holds those more often.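 Plates (96-well) were seeded with cells, treated with compound at one concentration, and incubated for 48 hours before percent growth was determined.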 Values without a mark were called inactive. Active and inactive are the calls of the source. Rule for the calls: active = growth percent below 10; inactive = the rest.

Test in all cases: NCI-60 one-dose screen, 48 h (100 = growth as untreated, 0 = no growth, -100 = all killed)
Holding throughout (conditions): 10 µM unless noted

For experiment [1], the system named is SK-MEL-2 melanoma.
For experiment [2], the system named is EKVX NSCLC.
For experiment [3], the system named is SN12C renal.
In experiment [4] the test system is UO-31 renal.
Experiment [5] relates to TK-10 renal.
The test system of experiment [6] is ACHN renal.
The subject of experiment [7] is CAKI-1 renal.
Experiment [8] deals with A498 renal.
Experiment [9] deals with CCRF-CEM leukemia.
Experiment [10] deals with MOLT-4 leukemia.
Experiment [11] concerns SR leukemia.
Experiment [12] deals with RPMI-8226 leukemia.
In experiment [13] the test system is OVCAR-8 ovarian.
Experiment [14] concerns OVCAR-5 ovarian.
Experiment [15] relates to OVCAR-4 ovarian.
In experiment [16] the test system is SK-OV-3 ovarian.
The test system of experiment [17] is IGROV1 ovarian.
For experiment [18], the system named is OVCAR-3 ovarian.
The subject of experiment [19] is HS 578T breast.
Experiment [20] relates to NCI/ADR-RES ovarian.

Regarding `Oc1c(Br)cc(Br)c2ccc(Cn3cc(-c4ccccc4C(F)(F)F)nn3)nc12`, the growth in [1] is 101%; in experiment [2] it was 95.5%; in [3] it was 96.9%; in experiment [4], 78.7%; in [5] it was 134%; in [6], 61.8%. Moreover, the growth in experiment [7] is 55%; in experiment [8], 106%; in [9], 28.7%; in experiment [10], 6.89% (active); in experiment [11] it was 2.33% (active); in experiment [12], 45.4%. For the same compound, the growth in experiment [13] is 92.9%; in experiment [14] it was 100%; in [15] it was 79.4%; in [16], 116%; in experiment [17], 107%; in experiment [18], 51.5%. Also, the growth in [19] and in experiment [20] was 105% in each case.
Consider `N#Cc1nc(-c2ccc(F)cc2)oc1S(=O)(=O)N1CCOCC1`, for which the growth in experiment [1] was 83.6%; in experiment [2], 96.2%; in experiment [3] it was 82.1%; in experiment [4] it was 82%; in experiment [5] it was -80.9% (active); in experiment [6], -99.9% (active). Further, the growth in [7] was 78.5%; in experiment [8] it was 128%; in experiment [9], 3.08% (active); in experiment [10], -5.27% (active); in experiment [11], -5.89% (active); in experiment [12], 41.2%. In addition, the growth in [13] was 63.1%; in experiment [14], 101%; in experiment [15], 60.9%; in [16], 99.4%; in experiment [17], 78.3%; in [18], -88.4% (active). Further, the growth in experiment [19] was 123%; in experiment [20], 91.1%.
As to `CN(C)c1ccc(C(=O)OCCCCCCl)cc1`, the growth is 94.7% in [1]; 96.9% in [2]; 96% in experiment [3]; 77.8% in experiment [4]; 96.5% in experiment [5]; 102% in experiment [6]. The growth in [7] was 89.1%; in experiment [8] it was 83.9%; in experiment [9], 122%; in experiment [10], 86.1%; in experiment [11], 89.4%; in experiment [12], 106%. Further, the growth in experiment [13] is 106%; in [14] it was 75.6%; in [15] it was 95.4%; in experiment [16], 102%; in experiment [17], 101%; in experiment [18], 95.4%. Further, the values for the growth in experiment [19] and in experiment [20] were 103% and 97.6%, respectively.
With `Cc1cc(S(=O)(=O)/N=C(\N)n2nc(C)c(C)c2C)c(SCc2ccccc2)cc1Cl`, the growth in [1] was -12.3% (active); in experiment [2], 38.9%; in [3], 76.3%; in [4] it was 23.8%; in [5], 116%; in experiment [6], 71.2%. Further, the growth is 71.9% in experiment [7]; 85.1% in [8]; 41.5% in experiment [9]; 46% in experiment [10]; 65.8% in experiment [11]; 26.5% in experiment [12]. Also, the growth in [13] was 72.8%; in experiment [14] it was 90%; in experiment [15] it was 63.3%; in experiment [16], 106%; in experiment [17], -20.8% (active); in experiment [18], 81%. Also, the growth in [19] is 77.4%; in experiment [20] it was 57.4%.
With `Cc1ccc2c(n1)C(=O)C(Br)=C(CC(C)C)C2=O`, the growth in [1] is 110%; in experiment [2] it was 104%; in experiment [3] it was 98.8%; in experiment [4], 87.2%; in experiment [5], 115%; in experiment [6], 68.6%. Besides, the growth in experiment [7] was 92.7%; in experiment [8], 106%; in experiment [9], 24.2%; in experiment [10] it was 19.5%; in experiment [11], 17%; in experiment [12] it was 53%. For the same compound, the growth in experiment [13] is 97.6%; in experiment [14] it was 102%; in experiment [15], 104%; in experiment [16], 101%; in experiment [17], 81.5%; in experiment [18], 53.1%. The growth in experiment [19] is 102%; in experiment [20] it was 98.4%.
Take `C[PH+](c1nc2ccccc2nc1[PH+](C)C(C)(C)C)C(C)(C)C.C[PH+](c1nc2ccccc2nc1[PH+](C)C(C)(C)C)C(C)(C)C.[Au+].[Cl-]` (stereo not given): the growth in experiment [1] is -76.6% (active); in [2], -82.5% (active); in [3], -59.1% (active); in experiment [4] it was -90.9% (active); in experiment [5], -91.6% (active); in experiment [6] it was -97.1% (active). Further, the growth is -93.4% (active) in experiment [7]; -99.1% (active) in experiment [8]; 12.2% in [9]; 8.3% (active) in experiment [10]; 6.59% (active) in experiment [11]; -18.1% (active) in experiment [12]. Besides, the growth was -54.3% (active) in experiment [13]; -100% (active) in experiment [14]; -100% (active) in [15]; -100% (active) in [16]; -87.9% (active) in experiment [17]; -100% (active) in experiment [18]. The growth was -38.6% (active) in experiment [19] and -79.5% (active) in experiment [20].
With `Cn1ccnc1C(=O)/C=C/c1ccc(C(=O)Nc2ccc(Cl)cc2)cc1`, the growth in experiment [1] is 82.4%; in experiment [2], 8.52% (active); in experiment [3], 0.398% (active); in [4] it was -74.7% (active); in experiment [5], 16.9%; in [6] it was -39.9% (active). The growth in experiment [7] is -2.07% (active); in experiment [8] it was 19.5%; in experiment [9] it was 8.42% (active); in experiment [10], 5.13% (active); in experiment [11], -8.67% (active); in [12], -8.46% (active). The growth was 14.3% in [13]; 12.6% in [14]; 18.1% in [15]; 42.2% in experiment [16]; -22.4% (active) in experiment [17]; -12.8% (active) in experiment [18]. Moreover, the results for the growth in experiment [19] and in experiment [20] were 18.4% and 5.79% (active), respectively.
Regarding `O=C(Nc1ccccc1)Nc1ncnc2c1ncn2-c1ccc(Cl)cc1`, the growth in [1] was 107%; in experiment [2], 86.7%; in [3], 63.1%; in experiment [4], 70.3%; in [5], 58.9%; in experiment [6] it was 69.5%. For the same compound, the growth in experiment [7] is 93.9%; in experiment [8], 91%; in [9], 94.2%; in experiment [10], 84.2%; in [11], 74.1%; in experiment [12], 100%. Moreover, the growth in [13] is 83.7%; in experiment [14], 74.5%; in [15] it was -29.6% (active); in experiment [16], 75.4%; in [17] it was 78.5%; in [18] it was 99.5%. In addition, the results for the growth in [19] and in experiment [20] were 79.8% and 74.6%, respectively.

The values above are taken from PubChem BioAssay (NCI).
